PubChem BioAssay (EPA / NIEHS)
Active and inactive are the calls of the source. Rule for the calls: active = hit-call score of the fitted dose curve at least 0.9, where 1 is the maximum; inactive = score below 0.9.

Key:
[1] = ATG_AP_1_CIS: Attagene CIS-FACTORIAL HepG2 Assay for human Activator Protein 1 (AP-1) (AID 2282931); details: HepG2 Attagene cis-factorial AP-1 reporter mRNA; actives raise or lower the signal
In short: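 Multiplexed HepG2 reporter assay, 24 h dosing. mRNA induction detected by RT-PCR plus capillary electrophoresis. Activity fitted in both directions against DMSO.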

[2] = ATG_AP_2_CIS: Attagene CIS-FACTORIAL HepG2 Assay for human Activator Protein 2 (AP-2) (AID 2282932); details: HepG2 AP-2 cis-reporter, Attagene transcription factor profiling; actives raise or lower the signal
In short: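 HepG2, transient MRTU transfection, cis-regulated reporters; 24 h compound exposure; RNA isolated, RT-PCR, 6-FAM labelling, HpaI digest, CE fluorescence. DMSO = negative control/baseline, bidirectional fit.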

[3] = ATG_BRE_CIS: Attagene CIS-FACTORIAL HepG2 Assay for human Bone Morphogenetic Protein (BMP) Response Element (BRE) (AID 2282933); details: HepG2 BMP response element reporter, Attagene transcription factor profiling; actives raise or lower the signal
In short: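 A HepG2 multiplex reporter system measured inducible reporter mRNA 24 h post-dosing. Detection: RT-PCR, 6-FAM primer extension, HpaI digestion, capillary electrophoresis. Activity fitted bidirectionally relative to DMSO.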

[4] = target: Retinoic acid receptor alpha (Homo sapiens) (UniProt P10276); assay: ATG_DR5_RAR_CIS: Attagene CIS-FACTORIAL HepG2 Assay for human Retinoic Acid Receptor Alpha (RARE), DR5 submotif (AID 2282934); details: HepG2 Attagene cis-factorial RARE DR5 reporter, mRNA; actives raise or lower the signal
Retinoic acid receptor alpha (Homo sapiens), sequence (P10276 whole entry, looked up): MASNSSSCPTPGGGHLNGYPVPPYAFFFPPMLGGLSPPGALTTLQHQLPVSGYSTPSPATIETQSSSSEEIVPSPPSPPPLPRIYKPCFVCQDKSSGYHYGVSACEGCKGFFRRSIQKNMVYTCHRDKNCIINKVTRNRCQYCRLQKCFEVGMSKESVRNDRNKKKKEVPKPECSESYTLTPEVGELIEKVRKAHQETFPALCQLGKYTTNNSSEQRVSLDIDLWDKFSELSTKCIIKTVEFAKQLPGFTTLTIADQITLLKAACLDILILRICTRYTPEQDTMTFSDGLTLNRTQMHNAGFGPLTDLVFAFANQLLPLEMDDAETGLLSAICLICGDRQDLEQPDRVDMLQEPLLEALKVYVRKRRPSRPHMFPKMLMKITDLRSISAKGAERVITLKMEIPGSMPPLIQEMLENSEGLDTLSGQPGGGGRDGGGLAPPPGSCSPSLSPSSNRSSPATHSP
In short: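 Reporter transcripts from a DR5-regulated unit, measured via RT-PCR plus capillary electrophoresis, reflect endogenous RAR activity in transiently transfected human HepG2 liver cells. Exposure lasted 24 h; gain or loss of signal scored against DMSO.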

[5] = ATG_M_61_CIS: Attagene CIS-FACTORIAL HepG2 Assay for M61 Transcription Factor (Internal Marker) (AID 2282937); details: HepG2 Attagene CIS-FACTORIAL M61 internal marker reporter; actives raise or lower the signal
In short: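 Endogenous transcription factor activity in HepG2 is read through transiently transfected cis-element reporter units. After 24 h dosing, RNA undergoes reverse transcription, PCR and primer extension with 6-FAM before capillary electrophoresis; DMSO-referenced bidirectional fit.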

[6] = ATG_M_19_CIS: Attagene CIS-FACTORIAL HepG2 Assay for M19 Transcription Factor (Internal Marker) (AID 2282939); details: HepG2 Attagene CIS-FACTORIAL M19 internal marker reporter; actives raise or lower the signal
In short: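 Chemical-treated HepG2 (24 h) with MRTU constructs; reporter transcripts detected by fluorescent RT-PCR fragment analysis on capillary electrophoresis. Internal background marker, DMSO as baseline.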

[7] = ATG_ERE_CIS: Attagene CIS-FACTORIAL HepG2 Assay for Estrogen Response Element (ERE) (AID 2282940); details: HepG2 ERE cis-reporter, Attagene RNA transcript; actives raise or lower the signal
In short: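 Human liver cells (HepG2) bearing transiently transfected, promoter-regulated reporter units were exposed 24 h. Reporter mRNA induction was detected by capillary electrophoresis of labelled RT-PCR products and fitted bidirectionally to DMSO.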

[8] = ATG_Ets_CIS: Attagene CIS-FACTORIAL HepG2 Assay for human Erythroblast Transformation Specific (ETS) (AID 2282941); details: HepG2 ETS cis-reporter transcription, actives raise or lower the signal
In short: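 Human HepG2 hepatoma cells were transiently transfected with promoter-driven reporter constructs and treated for 24 hours. Reporter transcripts were quantified by RT-PCR with fluorescent primer extension; bidirectional curve fitting used DMSO as reference.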

[9] = target: Hepatocyte nuclear factor 3-beta (Homo sapiens) (UniProt Q9Y261); assay: ATG_FoxA2_CIS: Attagene CIS-FACTORIAL HepG2 Assay for human Forkhead box A2 (FOXA2) (AID 2282942); details: HepG2 cis-reporter transcription factor activity, 24 h; actives raise or lower the signal
Hepatocyte nuclear factor 3-beta (Homo sapiens), sequence (Q9Y261 whole entry, looked up): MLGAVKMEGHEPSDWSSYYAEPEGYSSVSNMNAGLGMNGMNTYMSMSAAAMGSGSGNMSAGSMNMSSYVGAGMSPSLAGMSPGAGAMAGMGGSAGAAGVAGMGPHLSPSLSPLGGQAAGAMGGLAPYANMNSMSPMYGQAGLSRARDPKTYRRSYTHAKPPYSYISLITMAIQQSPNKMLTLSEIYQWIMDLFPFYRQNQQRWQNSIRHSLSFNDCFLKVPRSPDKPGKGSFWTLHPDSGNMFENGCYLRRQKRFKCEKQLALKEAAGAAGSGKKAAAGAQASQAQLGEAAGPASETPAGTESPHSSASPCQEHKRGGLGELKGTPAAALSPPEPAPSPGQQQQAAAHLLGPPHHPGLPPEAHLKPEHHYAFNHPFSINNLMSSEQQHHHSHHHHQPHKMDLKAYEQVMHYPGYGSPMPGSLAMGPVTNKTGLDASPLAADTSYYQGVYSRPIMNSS
In short: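 Reporter transcript induction is measured by fluorescence after capillary electrophoresis of RT-PCR products from HepG2 cells exposed 24 h. Cis-regulated reporter units report endogenous factor activity; curves fitted both directions against DMSO.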

[10] = ATG_FoxO_CIS: Attagene CIS-FACTORIAL HepG2 Assay for human Forkhead box O (FoxO) (AID 2282943); details: HepG2 Attagene cis-reporter, FoxO element, mRNA; actives raise or lower the signal
In short: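 Endogenous transcription factor activity read from multiplexed cis-promoter reporter transcripts in transiently transfected HepG2, 24 h after dosing. Reporter RNA measured via RT-PCR plus capillary electrophoresis of FAM-labeled products; gain or loss relative to DMSO.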

[11] = ATG_GATA_CIS: Attagene CIS-FACTORIAL HepG2 Assay for human GATA Binding Protein (AID 2282944); details: HepG2 GATA cis-element reporter, Attagene multiplex mRNA; actives raise or lower the signal
In short: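 Transfected cis-reporter HepG2 cells were treated with chemicals for 24 hours. Total RNA was then converted to cDNA, amplified with reporter-specific primers and analysed by fluorescent capillary electrophoresis, using DMSO-treated wells as baseline.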

[12] = ATG_GLI_CIS: Attagene CIS-FACTORIAL HepG2 Assay for human Zinc Finger Protein GLI1 (AID 2282945); details: HepG2, Attagene cis-factorial reporter mRNA, GLI element; actives raise or lower the signal
In short: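 Bidirectional curve fits relative to DMSO, using reporter mRNA levels from RT-PCR plus capillary electrophoresis. Cells were HepG2 transiently carrying cis-regulated reporter constructs, harvested 24 h after dosing.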

[13] = target: Bile acid receptor (Homo sapiens) (UniProt Q96RI1); assay: ATG_IR1_CIS: Attagene CIS-FACTORIAL HepG2 Assay for human Nuclear Receptor Subfamily 1 Group H Member 4 (NR1H4), IR1 submotif (AID 2282946); details: IR1 reporter transcription, actives raise or lower the signal
Bile acid receptor (Homo sapiens), sequence (Q96RI1 whole entry, looked up, the tested form may be a part): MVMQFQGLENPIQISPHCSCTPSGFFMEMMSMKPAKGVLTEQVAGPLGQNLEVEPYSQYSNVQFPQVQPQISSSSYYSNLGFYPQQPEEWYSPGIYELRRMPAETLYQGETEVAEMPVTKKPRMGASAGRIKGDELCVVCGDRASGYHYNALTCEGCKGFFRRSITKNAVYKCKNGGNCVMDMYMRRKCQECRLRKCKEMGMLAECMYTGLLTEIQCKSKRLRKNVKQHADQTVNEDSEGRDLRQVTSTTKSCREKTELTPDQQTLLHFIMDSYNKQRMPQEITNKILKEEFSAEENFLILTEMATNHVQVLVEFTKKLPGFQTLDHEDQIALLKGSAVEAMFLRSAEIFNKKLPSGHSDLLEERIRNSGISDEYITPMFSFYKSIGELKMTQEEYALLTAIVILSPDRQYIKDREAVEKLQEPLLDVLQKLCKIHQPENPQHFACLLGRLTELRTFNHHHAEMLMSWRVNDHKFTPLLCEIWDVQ
In short: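 Cells (human HepG2) carry transiently transfected cis-promoter reporter transcription units. Compounds are incubated 24 h, total RNA is reverse-transcribed and amplified, and labelled fragments are resolved by capillary electrophoresis. Curves use DMSO as baseline.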

[14] = ATG_GRE_CIS: Attagene CIS-FACTORIAL HepG2 Assay for human Glucocorticoid Response Elements (GRE) (AID 2282947); details: HepG2 GRE cis-reporter, Attagene multiplex mRNA; actives raise or lower the signal
In short: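 Transient MRTU transfection of human HepG2 liver cells; cis-regulated reporters report endogenous factors. 24 h dosing → RNA isolation → RT-PCR → 6-FAM primer extension → HpaI cut → CE fragment analysis. Bidirectional fit, DMSO negative control.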

[15] = ATG_ISRE_CIS: Attagene CIS-FACTORIAL HepG2 Assay for human Interferon Regulatory Factor 1 (IRF1) binding to an Interferon-Stimulated Response Element (ISRE) (AID 2282948); details: HepG2 ISRE cis-reporter (Attagene), mRNA transcription readout; actives raise or lower the signal
In short: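 Cell-based cis-reporter assay; HepG2; 24 h exposure; reporter mRNA by RT-PCR plus capillary electrophoresis fluorescence; activity in either direction scored relative to DMSO.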

[16] = ATG_M_32_CIS: Attagene CIS-FACTORIAL HepG2 Assay for M32 Transcription Factor (Internal Marker) (AID 2282949); details: HepG2 Attagene cis-factorial M32 reporter, mRNA; actives raise or lower the signal;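 note: background control marker of the multiplexed CIS panel rather than a real target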
In short: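 HepG2 cells transiently transfected with multiplexed cis-regulated reporter units, dosed 24 h. Reporter mRNA quantified by RT-PCR, 6-FAM labelling, HpaI digestion and capillary electrophoresis; bidirectional fit vs DMSO.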

[17] = ATG_M_06_CIS: Attagene CIS-FACTORIAL HepG2 Assay for M06 Transcription Factor (Internal Marker) (AID 2282950); details: HepG2 Attagene CIS-FACTORIAL M06 internal marker reporter; actives raise or lower the signal
In short: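 Cells (HepG2, transiently carrying cis-driven reporter units) receive chemical for 24 h before RNA isolation. Reporter cDNA is PCR-amplified, FAM-labelled by primer extension, HpaI-digested and sized on a capillary analyser.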

[18] = ATG_EGR_CIS: Attagene CIS-FACTORIAL HepG2 Assay for human Early Growth Response 1 (EGR1) (AID 2282938); details: HepG2 Attagene CIS-FACTORIAL EGR reporter mRNA; actives raise or lower the signal
In short: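 Activity is taken as induction or loss of reporter mRNA versus DMSO, fitted bidirectionally. Transcripts from cis-regulated reporter units in transiently transfected HepG2 were measured after 24 h by RT-PCR with capillary electrophoresis.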

[19] = ATG_E_Box_CIS: Attagene CIS-FACTORIAL HepG2 Assay for human Enhancer Box (E-box) (AID 2282936); details: HepG2 E-box cis-reporter transcription, actives raise or lower the signal
In short: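 Cells: HepG2 (human liver), transient MRTU transfection. Exposure 24 h. RNA → oligo(dT) RT → PCR → 6-FAM label → HpaI → CE. Activity fitted both directions relative to DMSO.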

[20] = target: Transcription factor E2F1 (Homo sapiens) (UniProt Q01094); assay: ATG_E2F_CIS: Attagene CIS-FACTORIAL HepG2 Assay for human E2F Transcription Factor 1 (AID 2282935); details: HepG2 Attagene cis-reporter, E2F reporter RNA transcripts; actives raise or lower the signal
Transcription factor E2F1 (Homo sapiens), sequence (Q01094 whole entry, looked up): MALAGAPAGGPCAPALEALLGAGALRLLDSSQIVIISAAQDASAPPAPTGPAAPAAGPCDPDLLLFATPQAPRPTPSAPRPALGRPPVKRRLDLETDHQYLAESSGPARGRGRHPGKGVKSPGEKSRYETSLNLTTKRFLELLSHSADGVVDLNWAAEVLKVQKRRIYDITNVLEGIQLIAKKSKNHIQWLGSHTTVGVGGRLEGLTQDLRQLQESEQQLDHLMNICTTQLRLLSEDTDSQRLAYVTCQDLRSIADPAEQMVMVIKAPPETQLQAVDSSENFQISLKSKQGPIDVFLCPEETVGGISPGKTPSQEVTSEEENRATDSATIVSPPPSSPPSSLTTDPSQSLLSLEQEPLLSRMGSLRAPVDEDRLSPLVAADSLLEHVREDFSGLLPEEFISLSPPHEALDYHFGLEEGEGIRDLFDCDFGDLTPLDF
In short: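 Cis-element reporter mRNA induction in transiently transfected HepG2, 24 h exposure. Activity fitted in both directions relative to DMSO negative control.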

NC(=O)CCl
outcome [1]: inactive | outcome [2]: inactive | outcome [3]: inactive | outcome [4]: inactive | outcome [5]: inactive | outcome [6]: inactive | outcome [7]: inactive | outcome [8]: inactive | outcome [9]: inactive | outcome [10]: inactive | outcome [11]: inactive | outcome [12]: inactive | outcome [13]: inactive | outcome [14]: inactive | outcome [15]: inactive | outcome [16]: inactive | outcome [17]: inactive

COCCl
outcome [1]: inactive | outcome [2]: inactive | outcome [3]: inactive | outcome [4]: inactive | outcome [5]: inactive | outcome [18]: inactive | outcome [6]: inactive | outcome [8]: inactive | outcome [9]: inactive | outcome [10]: inactive | outcome [11]: inactive | outcome [12]: inactive | outcome [13]: inactive | outcome [14]: inactive | outcome [15]: inactive | outcome [16]: inactive | outcome [17]: inactive

O=C/C(Cl)=C(/Cl)C(=O)O
outcome [1]: inactive | AC50 [2]: 61.5 µM (active) | outcome [3]: inactive | outcome [4]: inactive | AC50 [19]: 100 µM (active) | outcome [5]: inactive | AC50 [18]: 145 µM (active) | outcome [6]: inactive | outcome [7]: inactive | outcome [8]: inactive | outcome [9]: inactive | AC50 [10]: 132 µM (active) | outcome [11]: inactive | outcome [12]: inactive | AC50 [13]: 46 µM (active) | outcome [14]: inactive | AC50 [15]: 100 µM (active) | outcome [16]: inactive

O=S(=O)(Oc1ccc(Cl)cc1)c1ccc(Cl)cc1
AC50 [1]: 32.6 µM (active) | outcome [2]: inactive | outcome [3]: inactive | outcome [4]: inactive | outcome [19]: inactive | outcome [5]: inactive | outcome [18]: inactive | outcome [6]: inactive | outcome [7]: inactive | outcome [8]: inactive | outcome [9]: inactive | outcome [10]: inactive | outcome [11]: inactive | outcome [12]: inactive | outcome [14]: inactive | outcome [15]: inactive | outcome [16]: inactive | outcome [17]: inactive

C[N+](C)(C)Cc1ccccc1
outcome [1]: inactive | outcome [2]: inactive | outcome [3]: inactive | outcome [20]: inactive | outcome [19]: inactive | outcome [5]: inactive | outcome [18]: inactive | outcome [6]: inactive | outcome [7]: inactive | outcome [8]: inactive | outcome [9]: inactive | outcome [10]: inactive | outcome [11]: inactive | outcome [12]: inactive | outcome [13]: inactive | outcome [14]: inactive | outcome [15]: inactive | outcome [16]: inactive | outcome [17]: inactive

CS(=O)(=O)c1ccc(C(=O)C2C(=O)CCCC2=O)c(Cl)c1COCC(F)(F)F
outcome [1]: inactive | outcome [2]: inactive | outcome [3]: inactive | outcome [4]: inactive | outcome [19]: inactive | outcome [5]: inactive | outcome [18]: inactive | AC50 [7]: 27.3 µM (active) | outcome [8]: inactive | outcome [9]: inactive | outcome [10]: inactive | outcome [11]: inactive | outcome [12]: inactive | outcome [14]: inactive | outcome [15]: inactive | outcome [16]: inactive | outcome [17]: inactive

C=CC(=O)NC(C)(C)CC(C)=O
outcome [1]: inactive | outcome [2]: inactive | outcome [3]: inactive | outcome [4]: inactive | outcome [19]: inactive | outcome [5]: inactive | outcome [18]: inactive | outcome [6]: inactive | outcome [7]: inactive | outcome [8]: inactive | outcome [9]: inactive | outcome [10]: inactive | outcome [11]: inactive | outcome [12]: inactive | outcome [14]: inactive | outcome [15]: inactive | outcome [16]: inactive | outcome [17]: inactive

CCOc1cc(C=O)ccc1O
outcome [1]: inactive | outcome [2]: inactive | outcome [3]: inactive | outcome [20]: inactive | outcome [19]: inactive | outcome [5]: inactive | outcome [8]: inactive | outcome [9]: inactive | outcome [10]: inactive | outcome [11]: inactive | outcome [12]: inactive | outcome [14]: inactive | outcome [15]: inactive | outcome [16]: inactive | outcome [17]: inactive
